High-throughput results from PubChem.
POLI inh – blocks human DNA polymerase iota activity; Q9UNA4; Pol iota fluorescent replication assay, 10 min; Potency, µM (series often up to 115 µM), actives largely listed as inhibitors; hit rate 1% among 390,000; AID 588590
Target sequence (Q9UNA4 whole entry, looked up): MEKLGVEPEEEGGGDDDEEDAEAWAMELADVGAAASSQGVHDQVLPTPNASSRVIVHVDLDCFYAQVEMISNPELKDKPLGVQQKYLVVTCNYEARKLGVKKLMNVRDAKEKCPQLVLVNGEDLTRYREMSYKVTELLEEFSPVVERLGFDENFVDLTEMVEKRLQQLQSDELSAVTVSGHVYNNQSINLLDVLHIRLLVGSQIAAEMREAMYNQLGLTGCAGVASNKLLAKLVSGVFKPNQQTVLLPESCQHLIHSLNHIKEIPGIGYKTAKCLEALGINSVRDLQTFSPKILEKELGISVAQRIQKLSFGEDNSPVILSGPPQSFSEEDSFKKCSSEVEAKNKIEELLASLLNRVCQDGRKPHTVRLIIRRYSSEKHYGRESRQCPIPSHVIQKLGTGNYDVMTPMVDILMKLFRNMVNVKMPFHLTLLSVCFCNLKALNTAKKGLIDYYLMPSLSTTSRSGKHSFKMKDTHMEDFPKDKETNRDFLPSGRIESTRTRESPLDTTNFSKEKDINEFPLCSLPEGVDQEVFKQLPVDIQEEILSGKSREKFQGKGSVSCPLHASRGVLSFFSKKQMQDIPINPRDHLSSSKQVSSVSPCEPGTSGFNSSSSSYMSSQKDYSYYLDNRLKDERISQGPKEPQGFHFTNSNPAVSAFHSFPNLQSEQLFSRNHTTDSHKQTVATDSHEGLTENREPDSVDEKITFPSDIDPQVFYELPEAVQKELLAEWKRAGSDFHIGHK
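Pol iota at 10 nM preincubated 15 min with compounds at room temperature; reaction started with fluorescent substrate, 50 nM final. Fluorescence read kinetically at 0 and 10 min; buffer-only wells as negative control.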
Pol eta inh – inhibitors of human DNA polymerase eta; Q9Y253; recombinant Pol eta, fluorescent DNA replication assay; Potency, µM (series often up to 114 µM), usual class: inhibitors; hit rate 1.2% among 390,000; AID 588591
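Pol eta at 10 nM preincubated with compounds 15 min at room temperature; reaction started with fluorescent substrate (50 nM final) and read kinetically at 0 and 10 min.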
WRN inhibitor – blocks human WRN helicase; Q14191; WRN helicase unwinding, fluorescent forked duplex, kinetic; Potency, µM (highest dose often 114 µM), most hits filed as inhibitors; hit rate 0.46% among 360,000; AID 651768; also: nearly all actives have a fitted effect of over 55% in size
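WRN at 20 nM final preincubated with compound 15 min at room temperature; reaction started with 100 nM fluorophore/quencher forked duplex oligonucleotide and 2 mM ATP final. Unwinding followed kinetically by red fluorescence (ex 525, em 598 nm).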
POLK inh – DNA polymerase kappa (human) inhibition | Q9UBT6 | purified Pol kappa, fluorescent DNA synthesis assay, 10 min | Potency, µM (top dose mostly 107 µM), hits mostly inhibitors | hit rate 0.53% among 400,000
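Readout: fluorescence, taken kinetically at 0 and 10 min. Conditions: 10 nM Pol kappa, 15 min RT compound preincubation, 50 nM substrate final. Controls: enzyme-free buffer wells.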
PI5P4Ka inh – blocks human PI5P4K alpha kinase activity | P48426 | PI5P4Kalpha enzyme, ADP-Glo luminescence, 60 min; stronger effect = lower value | max response, % | hit rate 1.2% among 330,000 | AID 652105; active = max response of -50% or lower; inconclusive = between -30% and -50%; inactive = -30% or higher; also: value at the top dose of about 77 µM
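ADP-Glo luminescence end-point read after a 60 min room-temperature kinase reaction of PI5P4Kalpha plus substrate, initiated with ATP at 5 microM final. Buffer: 0.038 M HEPES pH 7.4, EGTA, 0.1% CHAPS, 5% DMSO.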
Pol beta inh – inhibitors of human DNA polymerase beta; Pol beta primer extension/strand displacement, fluorescence kinetic; Potency, µM (titrated, usually from 114 µM), most hits filed as inhibitors; hit rate 1.3% among 340,000; AID 485314
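10 nM enzyme + cpd, 15 min RT; start with substrate 50 nM final; read 0 min and after 10 min RT. Corrected, normalized data; 4-parameter Hill curve fit.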
Numbers stand for hits; n = inactive; u = inconclusive; x = no result shown; ! = not active in a repeat; [ ] = dose if it differs, or a comment. In the library only some 2.8% were active in any assay of this set; here they are far more common. Unless noted, calls follow the shape of the dose curve; as a rule, active = well fitted curve in the direction sought with a large enough effect; inconclusive = small, poorly fitted or top-dose-only effect, or another doubt; inactive = no such curve, though single readings can be large; an effect the other way counts as inactive or inconclusive.

SMILES	POLI inh	Pol eta inh	WRN inhibitor	POLK inh	PI5P4Ka inh	Pol beta inh
O=C(Nc1cccc(C(=O)O)c1)/C(=C/c1cccc([N+](=O)[O-])c1)NC(=O)c1cccc(Br)c1	n	n	n	n	n	x
O=c1cc(-c2ccc(O)c(O)c2)oc2ccccc12	x	x	x	14.1µM	x	x
Nc1nc2ncc(C(=O)c3cc(F)ccc3O)cc2s1	n	n	n	n	n	n
Oc1c(C(c2ccc(Cl)cc2)N2CCCC2)sc2nc(-c3ccco3)nn12 (stereo unspecified)	n	u	x	n	x	n
C/C=C\C=C/C(=O)Nc1cccc(C2=NOC3(C2)C[C@@H](C(N)=O)N(C(=O)CCCCC)C3)c1 (stereo partly specified)	n	n	n	n	-66.6	u
COc1ccc(NC(=O)CN2CCCN(Cc3ccc(Cl)cc3)S2(=O)=O)cc1Cl	n	n	x	n	x	n
O=C(O)/C=C/C(=O)Nc1ccc(Oc2ccc(NC(=O)/C=C/C(=O)O)cc2)cc1	x	x	x	x	x	39.8µM
O=C1NC(=S)S/C1=C\c1ccc(SCc2ccco2)o1	u	1.6µM	8.9µM	1.8µM	-99	2.2µM
CCOC(=O)c1ccc2nc(C(F)(F)F)[nH]c(=O)c2c1	n	n	n	n	-57	n
O=C(COc1ccc(S(=O)(=O)N2CCCC2)cc1)NCc1cccnc1	n	n	n	n	n	n
Cn1nc(C(C)(C)C)cc1C(=O)N1CCCCC1c1cc(C(=O)Nc2ccc3c(c2)OCO3)no1 (stereo unspecified)	x	x	n	x	n	x
Cc1[nH]n(-c2ccc(Br)cc2)c(=O)c1C=Nc1ccc(S(=O)(=O)Nc2nccs2)cc1	u	44.7µM	n	n	u	u
N#CC1=C(N)Oc2n[nH]c(-c3ccc(F)cc3)c2C1c1cccnc1 (stereo unspecified)	n	n	n	n	u	n
O=c1cc(-c2ccc(Cl)cc2)[nH][nH]1	1.58µM	n	n	n	x	n
CCC[C@H]1CN(c2ccccc2)C(=O)[C@@H]1CC(=O)NC	x	n	n	x	n	x
O=Cc1cn(-c2ccccc2)nc1-c1cc2c(ccc3ccccc32)oc1=O	n	u	n	n	n	n
O=C1CC(=Nc2ccc([N+](=O)[O-])cc2)NN1c1c(Cl)cc(Cl)cc1Cl	x	79µM	n	x	u	x
Cc1ccc(Cn2ccn(CC(=O)Nc3c(C)cc(C)cc3C)c(=O)c2=O)cc1	n	u	x	n	x	n
O=C(COC(=O)c1ccc([N+](=O)[O-])s1)Nc1ncc(C(F)(F)F)cc1Cl	u	35µM	n	n	n	u
Cc1oc(-c2ccccc2Cl)nc1CS(=O)CC(=O)NCc1ccc(Cl)cc1 (stereo unspecified)	79µM!	n	n	n	n	n
C=CCn1c(SCC(=O)Nc2ccc(C(=O)O)cc2)nc2sc(C)c(C)c2c1=O	n	n	n	n	-60.0	x
O=C(CSc1ccccc1)N1CCN(S(=O)(=O)c2ccccc2F)CC1	50µM	u	n[11.6 µM]	n	u	45µM
C=C1c2cccc(O)c2C(O)=C2C(=O)[C@@]3(O)C(O)=C(C(N)=O)C(=O)[C@@H](N(C)C)[C@@H]3[C@@H](O)[C@H]12	x	x	x	1.8µM	x	x
O=S(=O)(c1ccc2c(c1)OCCO2)N1CCN(c2nc(-c3ccccc3)nc3ccccc23)CC1	n	x	x	n	x	x
CCCCNC(=O)Cn1ncc2c(C)n(Cc3cccc(Cl)c3)c(C)c2c1=O	n	n	x	n	x	n
SMILES	POLI inh	Pol eta inh	WRN inhibitor	POLK inh	PI5P4Ka inh	Pol beta inh
CC(C)(C)OC(=O)NCC(=O)Oc1cc2oc(=O)cc(-c3ccccc3)c2cc1Cl	n	n	n	n	-72	n
Cc1cccn2c(=S)[nH]nc12	n	n	n	n	-59	x
COc1cc(/C=C2/C(=O)N(c3ccc(C(=O)O)cc3)N=C2C)cc(OC)c1O	1.6µM	u	n[11.6 µM]	n	n	n
O=C(N/N=C/c1ccc([N+](=O)[O-])o1)C(=O)Nc1ccc(C(=O)O)cc1	u	u	n	n	n	u
CCOC(=O)c1c(-c2ccc(Br)cc2)csc1NC(=O)c1ccccc1F	n	n	x	n	x	n
O=C(Nc1nnc(SCc2ccc(F)cc2)s1)C1CC(=O)N(c2ccc3c(c2)OCCO3)C1 (stereo unspecified)	n	n	n	n	n	n
COc1ccc(OC)c(S(=O)(=O)Nc2cc3c(cc2C)n(C)c(=O)c(=O)n3C)c1	n	n	x	n	x	n
CCc1cccc(C)c1NC(=S)NCC(c1cccnc1)N1CCOCC1 (stereo unspecified)	n	n	n	n	n	n
CCCS(=O)(=O)c1nc(S(=O)(=O)c2ccc(C)cc2)c(NC)s1	u	n	x	n	x	n
Cc1ccc(C)n1Cc1ccc(C(=O)O)cc1	0.708µM	n	2.82µM	1.26µM	x	2.82µM
CCc1ccccc1NC(=O)C1CCCN1S(=O)(=O)c1ccc(-c2ccc(=O)[nH]n2)s1 (stereo unspecified)	u	39.8µM	n[11.6 µM]	n	-58.8	n
COc1cccc(CN(C)CC(=O)NC(=O)NCc2ccco2)c1	35µM	18µM	n	u	n	16µM
COc1ccc(OC)c(NC(=O)c2cc3cc4ccc(C)cc4nc3s2)c1	n	n	x	n	x	n
CCc1cccc(NC(=O)C2CCCN(S(=O)(=O)c3cccs3)C2)c1 (stereo unspecified)	79µM!	n	n	n	n	n
CCOc1cccc(=O)c2c(C)n(Cc3ccco3)c(C)c12	n	n	n	n	n	25.1µM
CC(=O)Nc1cccc(NC(=O)CSc2ccc(-c3ccccn3)nn2)c1	n	n	n	n	n	25.1µM
Cc1ccc(/C=c2/sc3nnc(-c4ccccc4Cl)n3c2=O)o1	u	14µM	u	n	n	40µM
COc1cc(/C=C2\SC(=S)N(CC(=O)O)C2=O)ccc1OS(=O)(=O)c1ccc(C)cc1	14µM	u	n[11.6 µM]	n	n	x
COc1ccc(S(=O)(=O)/N=C2/NC(=O)/C(=C\c3ccco3)S2)cc1	u	17.8µM	n	u	n	25.1µM
CCOc1ccc(NC(=O)CSc2oc(-c3cccs3)nc2S(=O)(=O)c2ccc(Cl)cc2)cc1	n	n	x	n	x	n
O=C(Nc1nnc(C2CC2)s1)C1Cc2ccccc2CN1S(=O)(=O)c1cccs1 (stereo unspecified)	n	7.1µM	n	u	-60	11µM
Cc1cc(C)n(C(C)CC(=O)N2CCc3ccccc32)n1 (stereo unspecified)	n	n	n	n	n	n
O=C(CN1C(=O)COc2ccc(S(=O)(=O)N3CCCC3)cc21)NCCc1ccc(Cl)cc1	n	n	x	n	x	n
CCOC(=O)c1c(S(=O)(=O)NCC(=O)N2CCN(c3cccc(Cl)c3)CC2)c(C)n(C)c1C	n	n	x	n	x	n
CN(C)N1C(N)=C(C#N)C(c2cccnc2)C2=C1CCCC2=O (stereo unspecified)	n	n	n	n	n	n
O=C(O)c1ccccc1N=Nc1c(O)[nH]c2ccc([N+](=O)[O-])cc12	u	22µM	u	n	n	50µM
CCc1oc(C(=O)O)cc1CN(CC)CC	n	n	n	n	x	n
O=C(CSc1nc2ccccc2[nH]1)NCc1ccco1	n	n	n	n	x	n
